Experimental data from PubChem BioAssay (EPA / NIEHS).
Activity calls are given as the source filed them. How the source made its calls: active means hit-call score of the fitted dose curve at least 0.9, where 1 is the maximum; inactive means score below 0.9.

Assay: ATG_TA_CIS: Attagene CIS-FACTORIAL HepG2 Assay for human TA Basal Promoter (AID 2282964)
Details: HepG2 Attagene CIS-factorial TA basal promoter reporter; actives raise or lower the signal
Protocol: ATG_CIS is a cell-based, multiplexed-readout assay that uses HepG2, a human liver cell line, with measurements taken at 24 hours after chemical dosing in a 24-well plate.ATG_TA_CIS is one of 52 assay component(s) measured or calculated from the ATG_CIS assay. It is designed to make measurements of mRNA induction, a form of inducible reporter, as detected with fluorescence intensity signals by Reverse transcription polymerase chain reaction (RT-PCR) and Capillary electrophoresis technology.Data from the assay component ATG_TA_CIS was analyzed into 1 assay endpoint. This assay endpoint, ATG_TA_CIS, was analyzed with bidirectional fitting relative to DMSO as the negative control and baseline of activity. Using a type of inducible reporter, measures of mRNA for gain or loss-of-signal activity can be used to understand the background control at the transcription factor-level as they relate to the gene . Furthermore, this assay endpoint can be referred to as a secondary readout, because this assay has produced multiple assay endpoints where this one serves a background control function. To generalize the intended target to other relatable targets, this assay endpoint is annotated to the background measurement intended target family, where the subfamily is internal marker.
Human liver HepG2 cells are transiently transfected with multiple reporter transcription units (MRTUs) in 6-well plates using FuGene 6 reagent (Roche; 3 ml FuGene/1 mg DNA). The MRTU constructs are regulated by a cis-regulating element (promoter). […] A major difference between the CIS and TRANS system is that in CIS activities of endogenous TFs are measured, whereas the TRANS assay evaluates changes in activities of exogenous, chimeric NR-Gal4 proteins. […] At the end of 24 hour incubation, total RNA was isolated using TriZol reagent (Invitrogen). The isolated RNA is then reverse-transcribed using oligo(dT) primer and Mo-MLV reverse transcriptase (Invitrogen) with DNAse I (Ambion) treatment for 30 min. The one-tenth of the produced cDNA was amplified by PCR using Taq DNA polymerase (Invitrogen) and two reporter sequence-specific primers. The PCR products were fluorescently labeled by primer extension with 6-arboxyfluorescein (6-FAM) 5'-labeled reporter sequence-specific primer (2 min at 95 C, 20 s at 68 C and 10 min at 72 C) and these products were digested with 5U of HpaI (New England Biolabs) for 2h at 37 C. The fragments were purified using Qiaquick PCR columns (Qiagen), analyzed on an ABI 3130xL genetic analyzer (Applied Biosystems) with peak positions identified by using a set of X-rhodamine (ROX)-labeled MapMarker1000 molecular weight standards (BioVentures). The raw capillary electrophoresis data was processed using Attagraph software (Attagene).

Q: With `CC1(C)C(=O)NC(=O)NC1=O` as the compound, how does the outcome read?
A: inactive

Q: For `CC(C)(C)C(=O)CCl`, which outcome is on record?
A: inactive

Q: Which outcome does the source give for `CC(Cc1ccc(C(C)(C)C)cc1)CN1C[C@@H](C)O[C@@H](C)C1` (stereo not given in full) here?
A: inactive

Q: With `[CH3][Sn]([CH3])([Cl])[Cl]` as the compound, how does the outcome read?
A: inactive

Q: For `CCOC(=O)NC(=S)Nc1ccccc1NC(=S)NC(=O)OCC`, which outcome is on record?
A: inactive

Q: Which outcome does the source give for `CC[N+](=O)[O-]` here?
A: inactive

Q: With `O=S(=O)(O)O` as the compound, how does the outcome read?
A: inactive

Q: For `CC(C)(O)C#N`, which outcome is on record?
A: inactive

Q: For `ClC1=C(Cl)[C@]2(Cl)[C@@H]3[C@@H](Cl)[C@H](Cl)C[C@@H]3[C@@]1(Cl)C2(Cl)Cl`, which outcome is on record?
A: inactive

Q: For `O=[N+]([O-])C=Cc1ccccc1`, which outcome is on record?
A: inactive

Q: For `C=CCO`, which outcome is on record?
A: inactive

Q: With `CC(C)CCCCCCCOP(=O)(Oc1ccccc1)Oc1ccccc1` as the compound, how does the outcome read?
A: inactive

Q: For `CCC(C)(C)O`, which outcome is on record?
A: inactive

Q: For `C[C@]12CC[C@H]3[C@@H](CC[C@@]45O[C@@H]4C(O)=C(C#N)C[C@]35C)[C@@H]1CC[C@@H]2O`, which outcome is on record?
A: inactive

Q: For `N#CCCCl`, which outcome is on record?
A: inactive

Q: With `CCCC=NO` as the compound, how does the outcome read?
A: inactive

Q: For `[Cl-].[Cl-].[Cl-].[Yb+3]`, which outcome is on record?
A: inactive

Q: With `O=C(NC(=O)c1c(F)cccc1F)Nc1ccc(Oc2ccc(C(F)(F)F)cc2Cl)cc1F` as the compound, how does the outcome read?
A: inactive

Q: With `N#Cc1cccc(C#N)c1` as the compound, how does the outcome read?
A: inactive

Q: For `Nc1ccc(Cl)c(Cl)c1`, which outcome is on record?
A: inactive

Q: With `Cl/C=C\CCl` as the compound, how does the outcome read?
A: inactive

Q: With `CC(C)(c1cc(Cl)c(O)c(Cl)c1)c1cc(Cl)c(O)c(Cl)c1` as the compound, how does the outcome read?
A: inactive

Q: Which outcome does the source give for `CCC(C)c1cc(C(C)(C)C)cc(-n2nc3ccccc3n2)c1O` (stereo not given) here?
A: inactive

Q: Which outcome does the source give for `C[N+](C)=CCl` here?
A: inactive

Q: For `CCCCOC(=O)CCC(=O)OCCCC`, which outcome is on record?
A: inactive

Q: Which outcome does the source give for `CCC1CCC(=O)O1` (stereo not given) here?
A: inactive

Q: Which outcome does the source give for `CN1C(=O)CCS(=O)(=O)C1c1ccc(Cl)cc1` (stereo not given) here?
A: inactive

Q: For `O=S(=O)(O)OOS(=O)(=O)O`, which outcome is on record?
A: inactive

Q: Which outcome does the source give for `CC(O)CN(CC(C)O)CC(C)O` (stereo not given) here?
A: inactive

Q: Which outcome does the source give for `CCN(CC)C(=S)S` here?
A: inactive

Q: For `COC(=O)c1ccccc1S(=O)(=O)NC(=O)Nc1nc(C)cc(C)n1`, which outcome is on record?
A: inactive

Q: Which outcome does the source give for `CC(C)C(=O)Cl` here?
A: inactive

Q: With `COc1cc(OC)nc(Oc2cccc(Oc3nc(OC)cc(OC)n3)c2C(=O)O)n1` as the compound, how does the outcome read?
A: inactive

Q: Which outcome does the source give for `C[C@]12CC[C@H](O)C[C@H]1CC[C@@H]1[C@@H]2C[C@@H](O)[C@]2(C)[C@@H](C3=CC(=O)OC3)CC[C@]12O` here?
A: inactive

Q: Which outcome does the source give for `N#CC(c1ccccc1)c1ccccc1` here?
A: inactive

Q: For `O=P1(NCCCl)OCCCN1CCCl` (stereo not given), which outcome is on record?
A: inactive

Q: Which outcome does the source give for `O=C(O)CCCc1ccc(N(CCCl)CCCl)cc1` here?
A: inactive

Q: Which outcome does the source give for `N#Cc1cc(I)c(O)c(I)c1` here?
A: inactive

Q: With `CCc1cccc(C)c1N(C(=O)CCl)[C@@H](C)COC` as the compound, how does the outcome read?
A: inactive

Q: With `[CH3][Sn]([Cl])([Cl])[Cl]` as the compound, how does the outcome read?
A: inactive
